Source: PubChem (NMMLSC)
RPL19A TOR yeast: yeast TOR pathway RPL19A-GFP modulation | S. cerevisiae RPL19A-GFP strain, flow cytometry, 3 h; active compounds read low | AID 2025 | percent response vs DMSO, % at 10 µM | 0.3% of 330,000 active;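 active means percent response vs DMSO below 50%; inconclusive means fewer than 70 events counted for the yeast strain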;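 further: median channel GFP fluorescence of the barcoded RPL19A-GFP strain; ratio of sample median GFP to plate DMSO average so 100% = DMSO; lower means less RPL19A-GFP as with rapamycin TOR inhibition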
MEP2 TOR yeast: alters MEP2-GFP fluorescence in TOR pathway yeast screen; S. cerevisiae MEP2-GFP strain, flow cytometry GFP, 3 h; 100% = DMSO control level; GFP response vs DMSO, % at 10 µM; 0.51% of 330,000 active; AID 2016;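 active means GFP response versus DMSO above a set limit, roughly screen mean plus 3 SD, cut at about 180% in these data; inconclusive means fewer than 70 cells counted for a yeast strain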;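 further: median GFP fluorescence of the barcode-gated MEP2-GFP cells per well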
LAP4-GFP MLPCN: alters LAP4-GFP fluorescence in TOR pathway yeast screen. S. cerevisiae LAP4-GFP multiplex, flow cytometry GFP, 3 h; median GFP as percent of DMSO wells. GFP response vs DMSO, % at 10 µM. 0.34% of 320,000 active. AID 2023;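 active means GFP response vs DMSO above a set limit, about the screen mean plus 3 SD, cut at about 150% in these data; inconclusive means under 70 cell events counted for the yeast strain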
CIT2 TOR yeast: yeast TOR pathway CIT2-GFP modulation; S. cerevisiae CIT2-GFP strain, flow cytometry, 3 h; 100 means same as DMSO wells; GFP response vs DMSO, % at 10 µM; 0.065% of 320,000 active;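 active means GFP response relative to DMSO above a set limit, near the screen mean plus 3 SD, cut at about 150% in these data; inconclusive means Fewer than 70 cells measured for a yeast strain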;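 further: ratio of well median GFP fluorescence to mean of DMSO wells on the plate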
VLA-4 inh: inhibition in a human VLA-4 binding assay. P13612. VLA-4 expressing cells, ligand binding flow cytometry. inhibition, % (about 7 µM as worked out from the volumes in the protocol). 0.2% of 330,000 active; in the data active means inhibition above about 50%
Target sequence (P13612 whole entry, looked up): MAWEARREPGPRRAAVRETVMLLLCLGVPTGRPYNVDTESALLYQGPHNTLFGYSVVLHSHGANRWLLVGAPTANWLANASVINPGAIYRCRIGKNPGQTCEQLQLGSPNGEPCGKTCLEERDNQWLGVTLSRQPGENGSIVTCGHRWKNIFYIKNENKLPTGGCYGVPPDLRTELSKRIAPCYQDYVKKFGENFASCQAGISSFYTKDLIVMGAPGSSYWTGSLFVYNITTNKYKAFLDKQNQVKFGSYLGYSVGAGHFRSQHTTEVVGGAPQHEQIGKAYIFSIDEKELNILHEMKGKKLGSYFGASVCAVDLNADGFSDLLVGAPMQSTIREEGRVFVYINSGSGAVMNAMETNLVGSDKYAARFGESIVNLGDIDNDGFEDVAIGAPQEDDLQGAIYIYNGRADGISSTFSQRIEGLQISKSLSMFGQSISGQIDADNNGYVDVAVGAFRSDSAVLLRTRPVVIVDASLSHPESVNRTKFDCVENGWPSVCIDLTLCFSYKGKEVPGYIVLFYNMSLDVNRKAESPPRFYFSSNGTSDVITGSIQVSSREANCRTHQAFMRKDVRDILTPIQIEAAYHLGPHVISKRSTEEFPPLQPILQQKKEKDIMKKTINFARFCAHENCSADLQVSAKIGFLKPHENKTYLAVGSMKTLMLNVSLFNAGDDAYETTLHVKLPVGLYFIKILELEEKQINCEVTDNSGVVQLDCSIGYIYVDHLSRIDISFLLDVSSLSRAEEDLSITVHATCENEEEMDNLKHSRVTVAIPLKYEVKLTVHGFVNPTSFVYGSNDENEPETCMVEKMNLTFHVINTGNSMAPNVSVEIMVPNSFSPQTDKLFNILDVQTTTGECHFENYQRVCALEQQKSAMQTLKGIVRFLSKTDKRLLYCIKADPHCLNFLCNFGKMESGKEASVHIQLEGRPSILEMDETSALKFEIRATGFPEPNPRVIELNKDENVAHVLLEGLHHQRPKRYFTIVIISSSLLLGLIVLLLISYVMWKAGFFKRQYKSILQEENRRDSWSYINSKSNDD
AGP1 TOR yeast: modulators of TOR pathway AGP1-GFP in S. cerevisiae | GFP response vs DMSO, % at 10 µM | S. cerevisiae AGP1-GFP multiplex flow cytometry, 3 h; GFP as percent of DMSO wells | 0.02% of 320,000 active | AID 2066;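 active means GFP response relative to DMSO above a set limit, near screen average plus 3 SD, cut at about 150% in these data; inconclusive means fewer than 70 cells counted for the yeast strain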;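 further: median GFP channel fluorescence of the gated AGP1 strain per well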
* hit, by the source's call; [ ] = another dose, or the depositor's remark. A selection: hits, their analogues and other compounds. The true share with any hit is near 1.1%.

`CCOC(=O)c1cc2ccc(OC(=O)c3ccco3)cc2oc1=O` gave RPL19A TOR yeast 49.6*[may fluoresce violet], MEP2 TOR yeast 198.4*[may fluoresce violet], LAP4-GFP MLPCN 103.8, CIT2 TOR yeast inconclusive, VLA-4 inh 10.8 and AGP1 TOR yeast inconclusive.
COC(=O)c1ccc(-c2nc(O)c3cnccn23)cc1 was read as RPL19A TOR yeast 21.7*[may fluoresce violet], MEP2 TOR yeast 325.0*[may fluoresce violet], LAP4-GFP MLPCN 76.5, CIT2 TOR yeast inconclusive, VLA-4 inh 1.7 and AGP1 TOR yeast inconclusive.
`O=C(Nc1c2c(nn1-c1ccc([N+](=O)[O-])cc1)CS(=O)(=O)C2)c1ccccc1F` gave RPL19A TOR yeast 99.0, MEP2 TOR yeast 99.1, LAP4-GFP MLPCN 101.1, CIT2 TOR yeast 113.1, VLA-4 inh 1.4 and AGP1 TOR yeast 103.1.
`CCOc1ccccc1C1N=C(c2ccc(OC)cc2)CC(c2ccccc2O)N1` (centres undefined) gave RPL19A TOR yeast 99.5, MEP2 TOR yeast 100.2, LAP4-GFP MLPCN 167.1*, CIT2 TOR yeast 89.0, VLA-4 inh -14.5 and AGP1 TOR yeast 84.5.
`C=CCN=C1S/C(=C/c2cccc([N+](=O)[O-])c2)C(=O)N1CC=C` gave RPL19A TOR yeast 96.7, MEP2 TOR yeast 89.9, LAP4-GFP MLPCN 109.8, CIT2 TOR yeast 90.1, VLA-4 inh -1.1 and AGP1 TOR yeast 97.0.
Screening COc1ccccc1NC(=O)CCC(=O)OCC(=O)c1ccc(C)c([N+](=O)[O-])c1 returned RPL19A TOR yeast 100.7, MEP2 TOR yeast 102.9, LAP4-GFP MLPCN 89.1, CIT2 TOR yeast 96.5, VLA-4 inh -1.5 and AGP1 TOR yeast 96.8.
Cc1nnc(NC(=O)c2cc(-c3ccncc3)nc3c(C)cccc23)s1 was read as RPL19A TOR yeast 107.4, MEP2 TOR yeast 129.6, LAP4-GFP MLPCN 93.5, CIT2 TOR yeast 109.0, VLA-4 inh 0.0 and AGP1 TOR yeast 102.2.
O=C(CCNc1ccc(F)cc1)c1ccco1 was read as RPL19A TOR yeast 43.5*[may fluoresce violet], MEP2 TOR yeast 275.9*[may fluoresce violet], LAP4-GFP MLPCN 97.6, CIT2 TOR yeast inconclusive, VLA-4 inh -6.3 and AGP1 TOR yeast 22.2.
Screening CC1CCCN(CCCNC(=O)C2CCN(S(=O)(=O)N3CCC4(CC3)OCCO4)CC2)C1 (centres undefined) returned RPL19A TOR yeast 47.1*, MEP2 TOR yeast 120.2, LAP4-GFP MLPCN 86.2, CIT2 TOR yeast 105.2, VLA-4 inh 1.6 and AGP1 TOR yeast 18.3.
`COc1ccc(S(=O)(=O)N(CC(=O)N2CCOCC2)c2ccc(F)cc2)cc1OC` gave RPL19A TOR yeast inconclusive, MEP2 TOR yeast 220.9*[may fluoresce red and violet], LAP4-GFP MLPCN 80.1, CIT2 TOR yeast inconclusive, VLA-4 inh 1.5 and AGP1 TOR yeast inconclusive.
For CCOC(=O)c1c(NC(N)=O)sc(C)c1C the results were RPL19A TOR yeast 96.2, MEP2 TOR yeast 94.7, LAP4-GFP MLPCN 97.5, CIT2 TOR yeast 97.5, VLA-4 inh 9.1 and AGP1 TOR yeast 98.2.
Screening CN1CCN(/N=C/c2ccc(-c3ccccc3)cc2)CC1 returned RPL19A TOR yeast 96.7, MEP2 TOR yeast 96.8, LAP4-GFP MLPCN 105.3, CIT2 TOR yeast 100.7, VLA-4 inh 8.5 and AGP1 TOR yeast 103.1.
CC(C)C1N=C(c2ccc3c(c2)OCO3)CC(c2ccccc2O)N1 (centres undefined) was read as RPL19A TOR yeast 92.1, MEP2 TOR yeast 92.5, LAP4-GFP MLPCN 101.5, CIT2 TOR yeast 89.3, VLA-4 inh 7.9 and AGP1 TOR yeast 92.0.
Cc1cccc(C)c1NC(=O)C1CCCNC1 (centres undefined) was read as RPL19A TOR yeast 20.3*[may fluoresce violet], MEP2 TOR yeast 252.9*[may fluoresce violet], LAP4-GFP MLPCN 129.4, CIT2 TOR yeast inconclusive, VLA-4 inh -3.7 and AGP1 TOR yeast inconclusive.
`CC1=C/C(=C/N(C)C)C(=O)O1` gave RPL19A TOR yeast 19.2*[may fluoresce violet], MEP2 TOR yeast inconclusive, LAP4-GFP MLPCN 129.8, CIT2 TOR yeast inconclusive, VLA-4 inh 2.0 and AGP1 TOR yeast inconclusive.
For O=C(Cc1ccc(Cl)cc1)NN1C(=O)c2ccccc2C1=O the results were RPL19A TOR yeast 102.0, MEP2 TOR yeast 102.3, LAP4-GFP MLPCN 103.0, CIT2 TOR yeast 98.4, VLA-4 inh -0.5 and AGP1 TOR yeast 101.4.
COC(=O)c1cccnc1-n1c(=O)c2cccnc2n(Cc2ccc(Cl)cc2)c1=O was read as RPL19A TOR yeast 95.5, MEP2 TOR yeast 91.0, LAP4-GFP MLPCN 96.6, CIT2 TOR yeast 87.6, VLA-4 inh 2.3 and AGP1 TOR yeast 96.6.
Screening OC[C@H]1OC(Nc2ccc(N=Nc3ccccc3)cc2)[C@@H](O)[C@@H](O)[C@@H]1O (some centres undefined) returned RPL19A TOR yeast 95.2, MEP2 TOR yeast 92.1, LAP4-GFP MLPCN 96.0, CIT2 TOR yeast 78.2, VLA-4 inh -5.2 and AGP1 TOR yeast 82.5.
Screening CCOC(=O)N1CCN(C(=O)CCc2ccc(S(=O)(=O)NCCc3ccccc3)cc2)CC1 returned RPL19A TOR yeast 108.5, MEP2 TOR yeast 193.1*, LAP4-GFP MLPCN 161.1*, CIT2 TOR yeast 152.6*, VLA-4 inh inactive and AGP1 TOR yeast 108.2.
For Cc1ccc(N(C(=O)CCCC(=O)Nc2ccccn2)C(C(=O)NC2CCCC2)c2ccc(O)cc2)cc1C (centres undefined) the results were RPL19A TOR yeast 87.3, MEP2 TOR yeast 238.2*, LAP4-GFP MLPCN 139.1, CIT2 TOR yeast 102.1, VLA-4 inh 2.2 and AGP1 TOR yeast 109.8.
For O=C(COc1ccccc1)Nc1cccc(-c2ccc(N3CCOCC3)nn2)c1 the results were RPL19A TOR yeast 101.9, MEP2 TOR yeast 95.9, LAP4-GFP MLPCN 104.1, CIT2 TOR yeast 98.7, VLA-4 inh 2.2 and AGP1 TOR yeast 110.4.
CCOC(=O)c1sc(-c2ccc(C(F)(F)F)cc2)nc1O was read as RPL19A TOR yeast 88.0, MEP2 TOR yeast 529.1*[may fluoresce violet], LAP4-GFP MLPCN 139.6, CIT2 TOR yeast inconclusive, VLA-4 inh 17.9 and AGP1 TOR yeast 25.6.
For CC1CC(O)(CC(O)(c2ccccc2)c2ccccc2)C(C)CN1C (centres undefined) the results were RPL19A TOR yeast 65.4, MEP2 TOR yeast 251.3*[may fluoresce violet], LAP4-GFP MLPCN 74.8, CIT2 TOR yeast inconclusive, VLA-4 inh 6.6 and AGP1 TOR yeast inconclusive.
Screening O=C(c1ccccc1)N1CCN(C(=O)c2cc3ccccc3oc2=O)CC1 returned RPL19A TOR yeast 28.1*[may fluoresce violet], MEP2 TOR yeast inconclusive, LAP4-GFP MLPCN inconclusive, CIT2 TOR yeast inconclusive, VLA-4 inh -7.4 and AGP1 TOR yeast inconclusive.
O=C(CSc1nc2ccsc2c(=O)n1CC1CCC(C(=O)O)CC1)c1ccc(F)cc1 (centres undefined) was read as RPL19A TOR yeast 73.8, MEP2 TOR yeast 880.4*, LAP4-GFP MLPCN 223.6*, CIT2 TOR yeast 259.3*, VLA-4 inh 19.1 and AGP1 TOR yeast 214.9*.
Screening O=S(=O)(N1CCCCC1)N1CCN(c2cc(Cl)ccc2Cl)CC1 returned RPL19A TOR yeast 103.1, MEP2 TOR yeast 99.4, LAP4-GFP MLPCN 101.3, CIT2 TOR yeast 107.9, VLA-4 inh -2.5 and AGP1 TOR yeast 104.8.
Screening Cc1cc(=O)oc2c3c(cc(OCC(=O)Nc4ccc(CCO)cc4)c12)OC(C)(C)CC3 returned RPL19A TOR yeast 40.7*[may fluoresce violet], MEP2 TOR yeast 209.4*[may fluoresce violet], LAP4-GFP MLPCN 90.4, CIT2 TOR yeast inconclusive, VLA-4 inh 26.6 and AGP1 TOR yeast inconclusive.
CN(C(=O)c1ccccc1-c1ccccc1C(=O)O)c1ccccc1 was read as RPL19A TOR yeast 99.6, MEP2 TOR yeast 100.4, LAP4-GFP MLPCN 89.7, CIT2 TOR yeast 103.0, VLA-4 inh 2.7 and AGP1 TOR yeast 101.1.
